Assay [1] in a line: Cell Viability - BJ (AID 421; calls by dose curve;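 further: potency means the concentration at half of the fitted maximal effect; cells exposed to compound for 40 hours at 37 °C before readout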). Conditions: BJ fibroblast viability, qHTS. The method in brief: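 Luminescent ATP signal (CellTiter-Glo, 20 min at room temperature) served as the read-out of viable BJ cells after 40 hours of compound treatment. Responses were scaled between DMSO and 100 uM tamoxifen, and AC50 values were obtained by Hill modeling.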
For orientation: qHTS replaces the single test concentration by a dilution series.

Assay [2] in a line: Cell Viability - Jurkat (AID 426;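 active means dose-dependent loss of cell ATP signal giving a full or clear fitted curve, ranked by lower potency value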;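 further: potency means the concentration at half of the fitted maximal effect; cells exposed to compound for 40 hours at 37 °C before ATP read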). Conditions: qHTS. The method in brief:
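Cells of the human T-cell leukemia line Jurkat (E6-1) are seeded at 5000 per well, treated with compound across a concentration range for 40 hours at 37 °C, then lysed with CellTiter-Glo; luminescence reports ATP.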

A short description of assay [3]: Cell Viability - Hek293 (AID 427;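 active means compounds whose dose-response curve shows a full or clear partial loss of cell viability, called from curve shape rather than a numeric limit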;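 further: potency means the concentration at half of the fitted maximal effect; cells exposed to compound for 40 hours at 37 °C before reading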). Conditions: qHTS. Put shortly:
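Luminescent ATP read-out (CellTiter-Glo, 20 min RT) after 40 hr compound exposure at 37 °C in complete medium. Signal normalized to DMSO (basal) and 100 uM tamoxifen (100% inhibition); concentration-response fitted with the standard Hill equation to give AC50.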

A short description of assay [4]: Cell Viability - HepG2 (AID 433; calls by dose curve;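 further: potency means the concentration at half of the fitted maximal effect; potency for ATP loss meaning cytotoxicity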). Conditions: qHTS. Put shortly:
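HepG2 hepatocellular carcinoma cells (1500/well) were treated with compounds for 40 h at 37 °C in complete medium; intracellular ATP was read by CellTiter-Glo luminescence. Data were normalized to DMSO and 100 uM tamoxifen, and AC50 came from Hill fits.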

Assay [5] in a line: Cell Viability - MRC5 (AID 434; calls by dose curve;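 further: potency means the concentration at half of the fitted maximal effect; potency reflects cytotoxicity seen as loss of intracellular ATP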). Conditions: MRC5 lung fibroblast viability, qHTS. The method in brief: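 ATP luminescence read-out (CellTiter-Glo, 20 min RT) after 40 hr, 37 °C compound exposure of 1500 MRC5 cells/well. Data normalized to DMSO (basal) and 100 uM tamoxifen (100% inhibition); AC50 from standard Hill equation.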
The nature of assay [6]: Cell Viability - SK-N-SH (AID 435; calls by dose curve;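 further: potency means the concentration at half of the fitted maximal effect; compound exposure lasted 40 h at 37 °C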). Conditions: SK-N-SH neuroblastoma cell viability qHTS. Put shortly: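 SK-N-SH human neuroblastoma cells (1500/well) were exposed to compounds in complete medium for 40 h at 37 °C, and intracellular ATP was then measured by CellTiter-Glo luminescence. AC50 was taken from Hill fits, normalized to DMSO and 100 uM tamoxifen.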
A short description of assay [7]: Cell Viability - N2a (AID 540).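 Further: plate controls were DMSO alone for no effect and tamoxifen control for full effect; nearly all actives have a fitted effect of over 45% in size.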 Conditions: N2a mouse neuroblastoma cell viability; at 92.2 µM (top of the series). The method in brief: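 Cytotoxicity was scored as loss of cellular ATP in N2a cells, a mouse neuroblastoma line. Compounds are applied in a qHTS concentration series for 40 hr at 37 °C.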
Assay [8] can be described thus: Cell Viability - NIH 3T3 (AID 541).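 Further: plate controls were DMSO alone for no effect and tamoxifen positive control for full effect; nearly all actives have a fitted effect of over 25% in size.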 Conditions: NIH 3T3 cell viability, qHTS; activity change, negative = cytotoxicity: at 92.2 µM (top of the series). The method in brief:
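Cells seeded at 1000/well, rested 5 hr at 37 °C, then dosed and incubated 40 hr at 37 °C. CellTiter-Glo added, 20 min room temperature, luminescence read. AC50 by Hill fit.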

The nature of assay [9]: Cell Viability - HUV-EC-C (AID 542). Further: on the % scale 0 is the no-effect control and ±100 the full control effect; nearly all actives have a fitted effect of over 35% in size. Put shortly:
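Cells were seeded at 1000 per well and incubated 5 hr at 37 °C before compound addition. After 40 hr at 37 °C, CellTiter-Glo reagent was added for 20 min and luminescence read. AC50 values came from Hill-equation modelling.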

Assay [10] can be described thus: Cell Viability - H-4-II-E (AID 543). Further: on the % scale 0 is the no-effect control and ±100 the full control effect; nearly all actives have a fitted effect of over 35% in size. The method in brief:
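Cells seeded at 1500 per well and rested 5 hr; compounds added; 40 hr incubation at 37 °C; CellTiter-Glo added, 20 min at room temperature; luminescence read. Hill-equation fits gave AC50.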

Assay [11] can be described thus: Cell Viability - SH-SY5Y (AID 544). Further: nearly all actives have a fitted effect of over 55% in size. Conditions: SH-SY5Y neuroblastoma cell viability; viability change, negative = cytotoxic: at 92.2 µM (top of the series). The method in brief:
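Cells were plated at 1500 per well and allowed 5 hr at 37 °C. Compounds were added across a concentration range and incubated 40 hr at 37 °C. CellTiter-Glo was added for 20 min at room temperature before luminescence reading.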

Assay [12] can be described thus: Cell Viability - Renal Proximal Tubule (AID 545). Further: nearly all actives have a fitted effect of over 40% in size. Conditions: renal proximal tubule cells viability; at 91.7 µM (top of the series), primary cells of rat origin unless noted. Put shortly: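 Primary rat renal proximal tubule cells (1000/well) were treated with compounds for 40 hr at 37 °C in complete medium. Intracellular ATP was measured by CellTiter-Glo luminescence, and AC50 values came from Hill-equation fits of concentration-response data.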

Assay [13] is described as follows: Cell Viability - Mesenchymal (AID 546).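 Further: cells exposed to compound for 40 hours before reading.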 The method in brief:
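Human renal mesenchymal cells (glomerulus-derived), 1000 cells/well, 5 hr 37 °C pre-incubation; compound 40 hr, 37 °C; CellTiter-Glo, 20 min RT; luminescence; AC50 via Hill equation.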

A short description of assay [14]: Cellular Toxicity (caspase-3) HepG2 (AID 654).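 Further: cells exposed to compound for 16 hours before reading; 0% = DMSO alone and 100% = caspase signal from 100 µM tamoxifen.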 The method in brief:
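Caspase 3/7 activation in HepG2 is measured as rising luminescence after a 16 hr treatment at 37 °C. Values are scaled between DMSO basal and 100 uM tamoxifen, and AC50 is fitted with the Hill equation.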

Assay [15] can be described thus: Cellular Toxicity (caspase-3) Jurkat (AID 655).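 Further: cells exposed to compound for 16 h at 37 °C before reading.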 Conditions: Jurkat caspase-3 activation, luminescence, DMSO = 0%, tamoxifen = 100%; at 92.2 µM (top of the series). Put shortly: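 Jurkat cells (5000/well) in complete medium were treated with compounds for 16 hr at 37 °C, then Caspase-Glo 3/7 luminescence was read after 20 min at room temperature. Data normalized to DMSO (basal) and 100 uM tamoxifen (100%); AC50 from Hill fit.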

Assay [16] can be described thus: Cellular Toxicity (caspase-3) HUV-EC-C (AID 656). The method in brief: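 HUV-EC-C endothelial cells, 1000/well, were pre-incubated 5 hr at 37°C, then exposed to compounds for 16 hr at 37°C. Caspase-Glo 3/7 luminescence was read after 20 min at room temperature. AC50 came from Hill fits, normalized to DMSO and 100 uM tamoxifen.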
The nature of assay [17]: Cellular Toxicity (caspase-3) SHSY5Y (AID 657). The method in brief: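 SH-SY5Y human neuroblastoma cells (1500/well) were treated with compounds for 16 h at 37 °C, then Caspase-Glo 3/7 luminescence was read after 1 h at room temperature. Data normalized to DMSO and 10 uM staurosporine; AC50 from Hill fits.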
A short description of assay [18]: Cellular Toxicity (caspase-3) BJ (AID 658).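 Further: 0% = DMSO basal and 100% = 10 µM staurosporine.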 Put shortly:
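qHTS, BJ fibroblasts, 1000 cells/well; 5 hr preincubation, 16 hr compound, 37 °C; Caspase-Glo 3/7 reagent, 1 hr RT; luminescence. DMSO = 0%, 10 uM staurosporine = 100%. Hill-equation AC50.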

Assay [19] is described as follows: Cellular Toxicity (caspase-3) MRC-5 (AID 659).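 Further: 0% = DMSO basal and 100% = 10 µM staurosporine.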 The method in brief:
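MRC-5 fibroblasts, 1500/well; 16 h cpd, 37 °C; Caspase-Glo 3/7, 1 h RT; lumi read. Norm: DMSO = 0%, 10 uM staurosporine = 100%. Hill-fit AC50 from qHTS conc-response.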

The nature of assay [20]: Cellular Toxicity (caspase-3) SK-N-SH (AID 661).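 Further: 0% = DMSO basal and 100% = 10 µM staurosporine.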 The method in brief:
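Cells were seeded and incubated 5 hr at 37 °C, dosed with compound over a concentration range for 16 hr, then given Caspase-Glo 3/7 reagent for 1 hr at room temperature before luminescence reading.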

Assay [21] can be described thus: Cellular Toxicity (caspase-3) H-4-II-E (AID 663).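 Further: cells exposed to compound for 16 hr before readout.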 Put shortly:
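H-4-II-E rat hepatoma, 1500 cells/well, 5 hr settle at 37 °C; compound 16 hr, 37 °C, complete medium; Caspase-Glo 3/7, 20 min RT; luminescence. DMSO = 0%, 100 uM tamoxifen = 100%; Hill-equation AC50.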

The nature of assay [22]: Cellular Toxicity (caspase-3) Hek293 (AID 664).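 Further: cells exposed to compound for 16 h at 37 °C before readout.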 Put shortly: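 qHTS, HEK293 (human embryonic kidney), 16 h cpd exposure in complete medium. Caspase-3/7 activation = luminescence increase; normalized to DMSO/100 uM tamoxifen; Hill-fit AC50.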

Each structure is given as a SMILES string. Values without a mark were called inactive. Results filed as inconclusive are left out. The source made the active and inactive calls. Unless noted, the call rests on the fitted dose curve; in most records, active means well fitted curve in the direction sought with a large enough effect; inconclusive means small, poorly fitted or top-dose-only effect, or another doubt; inactive means no such curve, though single readings can be large; an effect the other way counts as inactive or inconclusive. Bounds are passed on as bounds.

For the molecule `Clc1cc(Cl)c(-c2cc(Cl)c(Cl)cc2Cl)cc1Cl`, the Potency in [1] was above 92 µM; in assay [2] it was above 92 µM; in assay [3], above 92 µM; in assay [4], above 92 µM; in [5], 24.3 µM (active); in assay [6] it was above 92 µM. The activity change, negative = cytotoxicity in assay [7] was -93.1% (active); in assay [8], -24.8%; in assay [12], -5.09% [at 91.7 µM]. Further, the Potency result in assay [9], in [10] and in assay [11] was “inactive” throughout. For the same molecule, the molecule was called inactive in [13], in assay [14], in assay [16], in [17], in assay [18] and in assay [19]. In addition, the result in assay [20], in [21] and in assay [22] was inactive. The caspase-3 activation in [15] is 0.996%.

Source of the values: PubChem BioAssay (NCATS).
